This passage reports Potency and outcome results from PubChem BioAssay (Tox21).

Structures are written as SMILES. Unmarked numbers belong to inactive results. Records with an inconclusive call do not appear. The source made the active and inactive calls. Unless noted, calls follow the shape of the full dose curve.

The target in test [1] is Estrogen receptor beta (Homo sapiens) (UniProt Q92731). The experiment in a line: qHTS assay to identify small molecule antagonists of the estrogen receptor beta (ER-beta) signaling pathway (AID 1259378; active = well fitted inhibition curve with a large enough effect in the signal ratio in the repeat runs, not every such curve was filed as active; the % refers to the signal ratio; also: potency is read from the fitted curve at half-maximal effect). In a few lines: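 ER-beta-UAS-bla HEK293T (GripTite) cells in 2% charcoal-stripped FBS medium were preincubated 6 hr at 37C, dosed with compound, then stimulated with 1 nM E2 (final) for 16 hr; beta-lactamase reporter read by B/G FRET fluorescence after 2 hr substrate loading.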
Estrogen receptor beta (Homo sapiens), sequence (Q92731 whole entry, looked up): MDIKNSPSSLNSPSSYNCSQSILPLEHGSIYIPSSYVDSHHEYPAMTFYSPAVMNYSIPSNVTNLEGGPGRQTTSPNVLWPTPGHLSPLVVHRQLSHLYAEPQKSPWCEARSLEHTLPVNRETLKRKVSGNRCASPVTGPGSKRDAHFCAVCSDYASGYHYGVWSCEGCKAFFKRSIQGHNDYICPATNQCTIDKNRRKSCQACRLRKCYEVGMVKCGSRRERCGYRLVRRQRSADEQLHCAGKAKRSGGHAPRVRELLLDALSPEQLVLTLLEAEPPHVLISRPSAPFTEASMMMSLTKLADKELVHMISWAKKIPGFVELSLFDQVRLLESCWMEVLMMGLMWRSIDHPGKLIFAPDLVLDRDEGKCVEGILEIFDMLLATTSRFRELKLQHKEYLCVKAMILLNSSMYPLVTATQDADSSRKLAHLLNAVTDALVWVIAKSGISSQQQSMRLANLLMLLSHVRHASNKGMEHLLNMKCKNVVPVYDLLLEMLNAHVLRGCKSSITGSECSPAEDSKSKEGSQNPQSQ

Test [2] is described as follows: qHTS assay to identify small molecule agonists of the androgen receptor (AR) signaling pathway in the presence of an antagonist - cell viability counter screen (AID 1259379; active = well fitted curve in the direction sought with a large enough effect in the repeat runs; an effect the other way counts as inactive or inconclusive; also: nearly all actives have a fitted effect of over 25% in size; also: potency is read from the fitted curve at half-maximal effect). The gist of the method: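 Fluorescence from CellTiter-Fluor, added after 15 hr and read 1 hr later, gave cell viability. Cells were MDA-kb2 exposed to compounds (15 concentrations) in the presence of 3.0uM nilutamide at 37C, 0% CO2.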

Test [3] in a line: qHTS assay to identify small molecule agonists of the estrogen receptor beta (ER-beta) signaling pathway - cell viability counter screen (AID 1259380; active = well fitted curve in the direction sought with a large enough effect in the repeat runs; an effect the other way counts as inactive or inconclusive; also: nearly all actives have a fitted effect of over 30% in size; also: potency is read from the fitted curve at half-maximal effect). In a few lines:
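Same-well viability counter screen. Cells: ER-beta-UAS-bla HEK293T, plated 6 hr before compound, in 2% charcoal-stripped FBS. Compound exposure 16 hr, 37C; viability by CellTiter-Glo luminescence after 30 min at room temperature.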
(Quantitative high-throughput screening tests each substance at several concentrations.)

Test [4] has as its target Androgen receptor (Homo sapiens) (UniProt P10275). The experiment in a line: qHTS assay to identify small molecule agonists of the androgen receptor (AR) signaling pathway in the presence of an antagonist (AID 1259381). Also: nearly all actives have a fitted effect of over 15% in size. In a few lines: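 Cells are MDA-kb2 (human breast carcinoma, MMTV-luc, AR/GR responsive). Nilutamide is present at 3.0uM final throughout; compounds are added at 15 concentrations and incubated 16hr at 37C before ONE-Glo luminescence detection.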

The nature of test [5]: qHTS assay to identify small molecule antagonists of the estrogen receptor beta (ER-beta) signaling pathway - cell viability counter screen (AID 1259382; active = well fitted curve in the direction sought with a large enough effect in the repeat runs; an effect the other way counts as inactive or inconclusive; also: nearly all actives have a fitted effect of over 55% in size; also: potency is read from the fitted curve at half-maximal effect). In a few lines:
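Following a 6 hr plating period, HEK293T cells carrying a UAS-driven beta-lactamase reporter under ER-beta control received compounds and 1nM E2 (final). After 16 hr at 37C and 2 hr substrate loading, CellTiter-Glo luminescence indicated viability.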

Test [6] deals with Estrogen receptor (Homo sapiens) (UniProt P03372). The experiment in a line: qHTS assay to identify small molecule agonists of the estrogen receptor alpha (ER-alpha) signaling pathway in the presence of an antagonist (AID 1259383). Also: nearly all actives have a fitted effect of over 15% in size. Also: potency is read from the fitted curve at half-maximal effect. As to activation: top concentration of the series differs between compounds. In a few lines: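 Cells are hormone-deprived for 5 days (charcoal-stripped FBS, no phenol red), plated for 24hr, spiked with 10.0nM ICI-182,780, then dosed at 15 concentrations. After 22hr at 37C, ONE-Glo luminescence reports ERE-luciferase activity.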
Estrogen receptor (Homo sapiens), sequence (P03372 whole entry, looked up): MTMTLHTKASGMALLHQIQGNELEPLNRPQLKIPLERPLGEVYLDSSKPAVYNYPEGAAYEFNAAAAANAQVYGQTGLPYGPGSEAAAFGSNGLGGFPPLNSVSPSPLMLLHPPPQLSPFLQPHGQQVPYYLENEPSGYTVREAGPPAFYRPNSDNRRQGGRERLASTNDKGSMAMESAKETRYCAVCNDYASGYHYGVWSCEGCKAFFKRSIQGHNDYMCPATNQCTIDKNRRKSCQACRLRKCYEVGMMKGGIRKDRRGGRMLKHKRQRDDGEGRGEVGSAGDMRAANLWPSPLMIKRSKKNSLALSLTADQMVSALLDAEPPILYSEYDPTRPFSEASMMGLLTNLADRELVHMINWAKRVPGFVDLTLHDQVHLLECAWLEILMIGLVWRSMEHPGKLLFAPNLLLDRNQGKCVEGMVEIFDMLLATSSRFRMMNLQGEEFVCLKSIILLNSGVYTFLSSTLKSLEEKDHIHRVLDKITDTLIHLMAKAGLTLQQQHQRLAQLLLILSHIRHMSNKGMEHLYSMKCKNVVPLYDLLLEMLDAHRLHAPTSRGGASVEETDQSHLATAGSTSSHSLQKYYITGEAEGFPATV

Test [7] can be described thus: qHTS assay to identify small molecule agonists or antagonists of the thyroid stimulating hormone receptor (TSHR) signaling pathway - wild type cell line counter screen (AID 1259384). The gist of the method: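 Wild-type HEK293 cells were plated 18 h at 37 C/5% CO2, pin-dosed with compound plus Ro20-1724 medium, held 30 min at room temperature, then given cAMP-d2 and anti-cAMP-cryptate; fluorescence was read after 1 h. Fifteen concentrations, triplicate.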

In test [8] the target is Thyrotropin receptor (Homo sapiens) (UniProt P16473). The experiment in a line: qHTS assay to identify small molecule antagonists of the thyroid stimulating hormone receptor (TSHR) signaling pathway (AID 1259385). Also: nearly all actives have a fitted effect of over 20% in size. Also: potency is read from the fitted curve at half-maximal effect. In a few lines: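 TSHR-HEK293 cells were plated and held 18 h at 37C/5% CO2, then given compound plus Ro20-1724 and stimulated with TSH at 1.5 ng/mL final. After 30 min at room temperature, cAMP was detected with cAMP-d2/anti-cAMP-cryptate (1 h) by fluorescence.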
Thyrotropin receptor (Homo sapiens), sequence (P16473 whole entry, looked up): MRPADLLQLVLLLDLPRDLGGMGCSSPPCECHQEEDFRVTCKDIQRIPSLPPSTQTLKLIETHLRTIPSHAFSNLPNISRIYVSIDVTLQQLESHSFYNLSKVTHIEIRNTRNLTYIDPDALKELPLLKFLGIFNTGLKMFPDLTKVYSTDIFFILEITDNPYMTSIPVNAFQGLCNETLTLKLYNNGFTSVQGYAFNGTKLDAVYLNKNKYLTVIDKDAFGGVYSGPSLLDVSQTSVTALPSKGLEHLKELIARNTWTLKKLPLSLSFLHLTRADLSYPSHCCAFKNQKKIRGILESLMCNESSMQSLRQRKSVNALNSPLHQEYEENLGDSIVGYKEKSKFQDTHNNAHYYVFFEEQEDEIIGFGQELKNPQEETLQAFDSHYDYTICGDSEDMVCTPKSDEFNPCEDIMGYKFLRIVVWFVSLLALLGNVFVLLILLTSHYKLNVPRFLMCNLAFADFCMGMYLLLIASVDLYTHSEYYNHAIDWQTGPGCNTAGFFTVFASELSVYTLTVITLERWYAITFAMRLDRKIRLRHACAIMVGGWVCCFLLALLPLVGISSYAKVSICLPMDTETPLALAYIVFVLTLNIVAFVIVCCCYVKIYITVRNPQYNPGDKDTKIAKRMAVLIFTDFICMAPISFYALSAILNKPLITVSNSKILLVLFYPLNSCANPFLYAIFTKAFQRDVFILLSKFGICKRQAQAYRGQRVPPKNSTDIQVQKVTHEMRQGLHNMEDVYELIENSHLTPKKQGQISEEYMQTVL

Test [9] has as its target Estrogen receptor beta (Homo sapiens) (UniProt Q92731). The experiment in a line: qHTS assay to identify small molecule agonists of the estrogen receptor beta (ER-beta) signaling pathway (AID 1259377; active = well fitted activation curve with a large enough effect in the signal ratio in the repeat runs, not every such curve was filed as active; the % refers to the signal ratio; also: potency is read from the fitted curve at half-maximal effect). The gist of the method:
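ER-beta-UAS-bla HEK293T cells in medium with 2% charcoal-stripped FBS were exposed to compounds for 16 h at 37C. Beta-lactamase reporter activity was read as fluorescence after 2 h with LiveBLAzer B/G FRET substrate at room temperature.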

Androgen receptor (Homo sapiens), sequence (P10275 whole entry, looked up): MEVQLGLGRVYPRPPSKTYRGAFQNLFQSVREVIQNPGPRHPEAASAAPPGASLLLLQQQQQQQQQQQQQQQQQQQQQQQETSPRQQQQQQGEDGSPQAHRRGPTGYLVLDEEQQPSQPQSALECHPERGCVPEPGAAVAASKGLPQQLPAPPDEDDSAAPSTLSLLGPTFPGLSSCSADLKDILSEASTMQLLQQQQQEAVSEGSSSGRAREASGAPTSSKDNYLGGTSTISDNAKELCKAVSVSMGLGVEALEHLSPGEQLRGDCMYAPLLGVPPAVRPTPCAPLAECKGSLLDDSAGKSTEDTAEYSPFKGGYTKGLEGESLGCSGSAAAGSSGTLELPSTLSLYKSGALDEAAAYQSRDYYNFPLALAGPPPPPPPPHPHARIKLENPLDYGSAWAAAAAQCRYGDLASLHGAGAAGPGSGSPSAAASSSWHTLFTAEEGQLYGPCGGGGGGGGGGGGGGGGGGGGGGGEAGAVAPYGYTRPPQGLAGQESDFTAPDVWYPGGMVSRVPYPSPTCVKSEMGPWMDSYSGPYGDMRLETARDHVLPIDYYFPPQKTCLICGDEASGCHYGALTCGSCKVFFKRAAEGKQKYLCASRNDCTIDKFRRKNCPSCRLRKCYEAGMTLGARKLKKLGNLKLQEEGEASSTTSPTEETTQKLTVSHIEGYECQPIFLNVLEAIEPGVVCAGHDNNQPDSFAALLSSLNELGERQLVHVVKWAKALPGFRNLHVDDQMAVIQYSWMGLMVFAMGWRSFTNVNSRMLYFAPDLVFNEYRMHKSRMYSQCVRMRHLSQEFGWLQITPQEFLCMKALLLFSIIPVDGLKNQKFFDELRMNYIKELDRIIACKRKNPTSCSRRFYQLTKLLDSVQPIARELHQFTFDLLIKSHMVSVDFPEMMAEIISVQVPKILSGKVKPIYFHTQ

On to `CN(C)[C@@H](CCOc1cccc2ccccc12)c1ccccc1`, for which the Potency in test [1] was 29.8 µM (active); in test [2], 29.8 µM (active); in [3] it was 23.7 µM (active); in test [5] it was 15 µM (active). Also, the outcome in test [4] and in test [7] was inactive. For the same molecule, the Potency result in [6] and in test [8] was “inactive” in each case.

As to `O=[N+]([O-])c1cccc(C(F)(F)F)c1`, the Potency entry in test [1], in [2], in test [3], in [5] and in [8] was “inactive” in each case. In test [7], the molecule was called inactive.

For the molecule `c1ccc(C(O[C@@H]2CCCN(CCc3ccc4c(c3)OCO4)C2)c2ccccc2)cc1`, the Potency result in test [9] and in test [8] was “inactive” each time. For the same molecule, the Potency in [1] is 48.6 µM (active). Besides, in test [7], the molecule was called inactive.

With `O=S(=O)(O)c1ccc(N=Nc2c(O)ccc3ccccc23)cc1`, the Potency entry in [9] and in test [1] was “inactive” in each case. The molecule was classed as inactive in [7].

With `CCCC[P+](C)(CCCC)CCCC`, the Potency entry in test [1], in test [2], in [5] and in [8] was “inactive” each time. For the same molecule, the molecule was classed as inactive in test [7].

With `COc1ccc(NC(=O)CC(C)=O)cc1`, the Potency result in test [9], in test [1], in test [2], in test [5] and in test [8] was “inactive” each time. The outcome in [7] was inactive.

Turning to `CCO[Si](OCC)(OCC)OCC`, the Potency result in [9], in test [1], in test [2], in [3], in test [5] and in test [6] was “inactive” throughout. For the same molecule, the Potency result in test [8] is “inactive”. Besides, the molecule was called inactive in [7].

As to `CC(C)(C)NSc1nc2ccccc2s1`, the Potency result in test [9], in test [1] and in test [8] was “inactive” throughout. Moreover, the result in [4] and in [7] was inactive.

On to `CN(C)Cc1cc(C(C)(C)C)c(O)c(C(C)(C)C)c1`, for which, in test [9], the Potency result was “inactive”. Further, the molecule was classed as inactive in test [7].

Regarding `Cc1ccc(C(C)C)cc2c(C)ccc1-2`, the Potency result in test [9], in [1], in test [2] and in [8] was “inactive” throughout. For the same molecule, the call in test [7] was inactive.

Turning to `O[C@@H]([C@H](O)[C@H](O)CBr)[C@H](O)CBr`, the Potency result in test [9], in test [1] and in test [6] was “inactive” throughout. In [7], the outcome was inactive.

Take `CN1CCN2c3ccccc3Cc3ccccc3C2C1` (centres undefined): the Potency entry in test [9], in test [2], in [6] and in test [8] was “inactive” each time. Also, the result in test [4] and in [7] was inactive.

For the molecule `CCN(CC)C(=O)c1cc(S(=O)(=O)Cc2ccccc2)c(N2CCC(c3ccccc3)CC2)cc1N(CC)CCN(C)C`, the Potency entry in test [9] and in test [6] was “inactive” in each case. For the same molecule, the Potency in [1] is 21.4 µM (active); in test [5], 19.1 µM (active). Besides, in [7], the result was inactive.

On to `O=C(/C=C/c1ccc(O)c(O)c1)O[C@@H](C(=O)O)[C@@H](OC(=O)/C=C/c1ccc(O)c(O)c1)C(=O)O`, for which the Potency entry in [1], in test [2] and in [5] was “inactive” in each case.

As for `COC(=O)C1=C(C)NC(C)=C(C(=O)OCCN2CCN(C(c3ccccc3)c3ccccc3)CC2)C1c1cccc([N+](=O)[O-])c1` (centres undefined), the Potency result in test [9], in test [3] and in test [6] was “inactive” each time. In test [7], the molecule was classed as inactive.

Take `Cc1ccc(O)c(O)c1`: the Potency result in test [9], in [2] and in [3] was “inactive” each time.

In the case of `C#C[C@]1(OC(C)=O)CC[C@H]2[C@@H]3CCC4=C[C@@H](OC(C)=O)CC[C@@H]4[C@H]3CC[C@@]21C`, the results for the Potency in test [9], in [6] and in [8] were 0.335 µM (active), 0.0531 µM (active) and 11.9 µM (active), respectively. Also, the Potency result in [2] and in test [5] was “inactive” throughout. Besides, the result in [7] was inactive.

Consider `c1ccc(SSc2ccccc2)cc1`, for which the Potency result in test [9], in test [1], in [2], in test [5] and in test [6] was “inactive” throughout.

In the case of `CCCCN(CCCC)CC(O)c1cc(Cl)cc2c1-c1ccc(Cl)cc1/C2=C/c1ccc(Cl)cc1` (centres undefined), the Potency entry in test [9], in [2] and in test [8] was “inactive” throughout. In addition, the Potency in test [3] was 29.8 µM (active). In addition, in test [7], the outcome was inactive.

Turning to `CC[N+](CC)(CC)CCOc1ccc(/C=C/c2ccccc2)cc1`, the Potency entry in test [9], in test [5], in test [6] and in [8] was “inactive” each time. Besides, the outcome in [7] was inactive.

With `Cc1cc(-c2ccc(N=Nc3cc(S(=O)(=O)O)c4ccccc4c3N)c(C)c2)ccc1N=Nc1cc(S(=O)(=O)O)c2ccccc2c1N`, the Potency entry in test [9], in test [1], in test [5], in test [6] and in [8] was “inactive” each time. Moreover, in test [2], the Potency is 3.88 µM (active). For the same molecule, the molecule was classed as inactive in [7].

As to `CCC(CC)C(C)CCOC(C)=O` (centres undefined), the Potency result in test [9], in test [1], in [2], in [3], in [5] and in test [8] was “inactive” throughout. The molecule was called inactive in test [7].

`O=c1c(O)c(-c2ccc(O)cc2O)oc2cc(O)cc(O)c12`: the Potency result in test [3], in [5], in test [6] and in test [8] was “inactive” in each case.

Take `CC(C)CCCCCOC(=O)CCS`: the Potency entry in test [2], in [3], in test [5], in test [6] and in [8] was “inactive” throughout. The call in test [7] was inactive.

As for `[Cl][Pt-2]([Cl])([Cl])[Cl]`, the Potency entry in test [2], in [3] and in test [5] was “inactive” in each case. Besides, the call in test [7] was inactive. The Potency in test [8] is 34.5 µM (active).

Turning to `CCC(CC)(CC(=O)Nc1cccc(/C=C/c2nc(C3CCC3)cs2)c1)C(=O)O`, the Potency entry in test [2] is “inactive”. Also, the Potency in test [3] was 7.5 µM (active).
